Settings in all cases: concentration: 1 μM, replicates: in singlicate; n = 1
Assay [1] relates to CHEK1.
The test system of assay [2] is CHEK2.
Assay [3] concerns CIT.
The subject of assay [4] is CLK1.
Assay [5] deals with CLK2.
Assay [6] relates to CLK3.
In assay [7] the test system is CLK4.
The test system of assay [8] is CSF1R-autoinhibited.
The subject of assay [9] is CSF1R.
Assay [10] deals with CSK.
Assay [11] concerns CSNK1A1L.
The subject of assay [12] is CSNK1A1.
Assay [13] concerns CSNK1D.
Assay [14] relates to CSNK1E.
Assay [15] has as its system CSNK1G1.
Assay [16] has as its system CSNK1G2.
The test system of assay [17] is CSNK1G3.
Assay [18] concerns CSNK2A1.
The test system of assay [19] is CSNK2A2.
In assay [20] the test system is T1, CTK.
T1 construct: gene MATK

The results in this text go back to article PMC5540273 (PLoS ONE, 2017).

Molecules are shown by their SMILES.
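Note: KINOMEscan kinase panel screen.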

As to `Cc1c(Cn2c(C)nn3c(=O)cc(N4CCOC(C)C4)nc23)cccc1C(F)(F)F` (stereo not drawn) [GSK2344444], the “%Inh” value in assay [1] was determined as 10%; in [2], 0%; in [3] it was 9%; in assay [4], 29%; in assay [5], 0%; in assay [6], 0%. Moreover, the “%Inh” value in assay [7] was 13%; in assay [8] it was 0%; in [9] it was 0%; in assay [10] it was 0%; in assay [11], 0%; in [12], 0%. Besides, the “%Inh” value in assay [13] is 0%; in [14], 0%; in assay [15], 0%; in assay [16], 0%; in assay [17], 18%; in assay [18] it was 12%. Moreover, the “%Inh” value in assay [19] came to 9%; in assay [20] it was 2%.
Turning to `O=C(Nc1cccc(-c2nn3ncccc3c2-c2ccnc(Nc3cccc(C(F)(F)F)c3)n2)c1)c1c(F)cccc1F` [GSK299495], the “%Inh” value was 5% in assay [1]; 0% in [2]; 0% in [3]; 18% in assay [4]; 100% in [5]; 0% in assay [6]. In addition, the “%Inh” value is 25% in assay [7]; 8% in [8]; 98.1% in [9]; 88% in assay [10]; 24% in assay [11]; 0% in assay [12]. In addition, the “%Inh” value in [13] was 12%; in assay [14], 82%; in assay [15], 0%; in assay [16], 0%; in assay [17], 18%; in assay [18], 0%. Moreover, the “%Inh” value in [19] and in assay [20] was 0% each time.
For the molecule `O=C(NOCC1CC1)c1ccc(F)c(F)c1Nc1ccc(I)cc1Cl`, the “%Inh” value is 0% in assay [1]; 21% in assay [2]; 0% in assay [3]; 0% in assay [4]; 3% in assay [5]; 0% in [6]. Moreover, the “%Inh” value is given as 0% in [7]; 0% in assay [8]; 0% in assay [9]; 0% in [10]; 0% in [11]; 3% in assay [12]. The “%Inh” value in assay [13] amounted to 0%; in assay [14], 3%; in assay [15] it was 0%; in [16] it was 0%; in assay [17] it was 0%; in assay [18], 0%. Further, the “%Inh” value in assay [19] worked out at 18%; in [20], 0%.
Regarding `CC(=O)Nc1ccc(COc2ccc(Nc3ccnc4cc(-c5ccccn5)ccc34)cc2)cc1.Cl` [GW440148], the “%Inh” value in [1] is 1%; in assay [2] it was 29%; in [3], 20%; in [4], 35%; in assay [5], 0%; in assay [6], 0%. Moreover, the “%Inh” value in assay [7] is reported as 0%; in assay [8], 32%; in assay [9] it was 99.3%; in [10] it was 36%; in assay [11], 0%; in assay [12], 0%. Moreover, the “%Inh” value in assay [13] was found to be 24%; in assay [14], 33%; in [15] it was 9%; in assay [16], 0%; in [17], 29%; in assay [18], 5%. Further, the “%Inh” value in assay [19] is reported as 11%; in assay [20], 3%.
For `CCc1ccnc(/C=C/c2n[nH]c3cc(Sc4ccccc4C(=O)NC)ccc23)c1`, the “%Inh” value in [1] was determined as 0%; in [2], 8%; in assay [3], 0%; in assay [4], 0%; in assay [5], 0%; in assay [6] it was 0%. Also, the “%Inh” value is 0% in [7]; 66% in [8]; 99.9% in assay [9]; 12% in [10]; 0% in [11]; 26% in assay [12]. For the same molecule, the “%Inh” value is 8% in assay [13]; 0% in [14]; 0% in [15]; 0% in [16]; 0% in assay [17]; 0% in assay [18]. The “%Inh” value in assay [19] and in assay [20] was 0% in each case.
As for `C[C@@H](Oc1cc(-n2cnc3ccc(NC(=O)NC(C)(C)C)cc32)sc1C(N)=O)c1ccccc1Cl` [GSK346294], the “%Inh” value in assay [1] was found to be 10%; in assay [2], 19%; in [3], 0%; in assay [4], 18%; in assay [5], 7%; in assay [6], 22%. Also, the “%Inh” value in [7] was found to be 40%; in assay [8], 15%; in assay [9] it was 6%; in [10], 1%; in assay [11] it was 6%; in assay [12], 0%. In addition, the “%Inh” value is 3% in assay [13]; 19% in assay [14]; 0% in assay [15]; 0% in assay [16]; 32% in assay [17]; 2% in [18]. Besides, the “%Inh” value in assay [19] and in assay [20] was 0% throughout.
As to `Cn1ccc2ncnc(Oc3ccc(NC(=O)Nc4ccncc4)c(Cl)c3)c21`, the “%Inh” value is given as 0% in assay [1]; 20% in [2]; 18% in [3]; 0% in [4]; 0% in assay [5]; 0% in [6]. The “%Inh” value came out at 21% in assay [7]; 0% in [8]; 0% in assay [9]; 0% in assay [10]; 0% in assay [11]; 0% in assay [12]. The “%Inh” value in [13], in assay [14], in [15], in [16], in assay [17] and in [18] was 0% each time. The “%Inh” value in assay [19] and in assay [20] was 0% in each case.
Take `COc1ccc(Nc2nccc(N3CCC(NC(=O)Nc4cccc(C(C)=O)c4)C3)n2)cc1` (stereo not drawn) [GSK1379731]: the “%Inh” value is 0% in assay [1]; 0% in assay [2]; 0% in [3]; 5% in [4]; 0% in assay [5]; 5% in assay [6]. The “%Inh” value in assay [7] worked out at 2%; in assay [8], 0%; in assay [9] it was 0%; in assay [10] it was 0%; in assay [11], 4%; in assay [12], 0%. In addition, the “%Inh” value in assay [13] was determined as 0%; in assay [14], 39%; in assay [15], 0%; in assay [16], 0%; in assay [17], 0%; in assay [18] it was 0%. In addition, the “%Inh” value in assay [19] and in assay [20] was 0% in each case.
In the case of `Cl.Nc1ncnc2occ(-c3ccc(NC(=O)Nc4cc(C(F)(F)F)ccc4F)cc3)c12` [SB-707548], the “%Inh” value in assay [1] was 6%; in [2], 45%; in [3], 82%; in [4], 69%; in [5], 11%; in assay [6], 13%. For the same molecule, the “%Inh” value was found to be 69% in assay [7]; 90.7% in assay [8]; 99.9% in assay [9]; 20% in assay [10]; 11% in assay [11]; 10% in [12]. Moreover, the “%Inh” value in assay [13] stood at 32%; in assay [14], 25%; in [15], 16%; in assay [16] it was 0%; in [17], 32%; in assay [18] it was 0%. The “%Inh” value worked out at 0% in assay [19] and 4% in assay [20].
For `CCCCCc1nc2c(N)ncnc2n1CCCCC` [SKF-97255], the “%Inh” value turned out to be 0% in [1]; 0% in assay [2]; 9% in assay [3]; 24% in [4]; 14% in assay [5]; 3% in assay [6]. Further, the “%Inh” value worked out at 17% in assay [7]; 0% in assay [8]; 17% in [9]; 0% in assay [10]; 0% in assay [11]; 14% in assay [12]. For the same molecule, the “%Inh” value came to 0% in [13]; 3% in assay [14]; 0% in assay [15]; 0% in assay [16]; 6% in assay [17]; 0% in assay [18]. Moreover, the “%Inh” value came to 28% in assay [19] and 0% in assay [20].
Regarding `CN1c2ccc(CNc3ccc(F)cc3)cc2-c2c(cnn2C)S1(=O)=O`, the “%Inh” value was 0% in assay [1]; 0% in assay [2]; 1% in [3]; 0% in assay [4]; 11% in assay [5]; 0% in [6]. In addition, the “%Inh” value in assay [7] is listed as 17%; in assay [8], 1%; in [9], 0%; in assay [10], 0%; in [11] it was 0%; in assay [12], 1%. Further, the “%Inh” value in assay [13], in assay [14], in assay [15], in [16], in assay [17] and in assay [18] was 0% in each case. Further, the “%Inh” value in assay [19] and in assay [20] was 0% in each case.
Regarding `CC(C)Oc1ccc2c(-c3ccnc(Nc4ccc(N5CCN(C)CC5)cc4)n3)cnn2n1` [GW696155], the “%Inh” value in assay [1] was determined as 0%; in assay [2], 67%; in assay [3], 98.7%; in assay [4], 97%; in assay [5] it was 96.8%; in [6], 1%. The “%Inh” value in [7] is listed as 93.7%; in assay [8] it was 58%; in [9], 65%; in assay [10], 34%; in assay [11] it was 0%; in assay [12] it was 46%. Also, the “%Inh” value in [13] came to 37%; in assay [14], 28%; in assay [15] it was 28%; in assay [16] it was 0%; in assay [17] it was 19%; in assay [18], 94.6%. Also, the “%Inh” value in assay [19] stood at 98.9%; in [20], 0%.
Consider `O=c1cc(N2CCOCC2)nc2n(Cc3cccc4ccccc34)ccn12` [GSK2333389], for which the “%Inh” value in [1] was determined as 20%; in assay [2] it was 0%; in [3], 9%; in [4], 48%; in [5], 3%; in [6], 0%. Also, the “%Inh” value in [7] is 31%; in assay [8] it was 0%; in [9], 4%; in [10], 0%; in [11] it was 11%; in [12] it was 13%. The “%Inh” value amounted to 42% in assay [13]; 20% in assay [14]; 0% in [15]; 0% in [16]; 20% in assay [17]; 13% in [18]. The results for the “%Inh” value in assay [19] and in assay [20] were 0% and 1%, respectively.
Consider `COc1ccc(COc2cc(-n3cnc4ccccc43)sc2C(N)=O)cc1` [GSK1024304], for which the “%Inh” value amounted to 0% in assay [1]; 0% in [2]; 29% in assay [3]; 27% in assay [4]; 48% in assay [5]; 17% in assay [6]. In addition, the “%Inh” value stood at 12% in assay [7]; 0% in assay [8]; 4% in assay [9]; 0% in assay [10]; 13% in [11]; 0% in [12]. Besides, the “%Inh” value worked out at 0% in assay [13]; 30% in [14]; 11% in [15]; 5% in assay [16]; 22% in assay [17]; 4% in assay [18]. The “%Inh” value in [19] is given as 13%; in assay [20], 0%.
Turning to `c1ccc(-c2n[nH]cc2-c2ccnc3ccccc23)nc1` [GW271431], the “%Inh” value in assay [1] was 5%; in assay [2], 0%; in assay [3], 41%; in [4], 28%; in assay [5], 7%; in [6] it was 55%. Moreover, the “%Inh” value in assay [7] was 20%; in assay [8], 11%; in [9], 6%; in assay [10], 0%; in [11], 19%; in assay [12], 38%. In addition, the “%Inh” value in assay [13] came out at 60%; in assay [14], 69%; in assay [15], 20%; in assay [16], 0%; in assay [17] it was 24%; in assay [18] it was 0%. Moreover, the “%Inh” value in assay [19] came to 23%; in assay [20] it was 0%.
